# Assay outcomes (PubChem)
# SKOV3 invasion – inhibitors of ovarian cancer cell adhesion and invasion in omental model; Potency, µM (series often up to 45.8 µM), without a hit: at the highest dose activity change, negative = inhibition, actives largely listed as inhibitors; 0.1% of 46,000 active; SKOV3ip1-GFP adhesion/invasion on 3D omental model, fluorescence; AID 1963576;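 note: potency is the fitted concentration of half-maximal effect; plate controls were DMSO wells for no effect and tomatine positive control wells for full effect; nearly all actives have a fitted effect of over 65% in size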
#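 Adhesion/invasion was scored as fixed GFP-labeled SKOV3ip1 cell counts (488/509 nm), normalized to DMSO and tomatine controls. Cancer cells in serum-free medium, with four compound doses (0.36-46 umol/L), sat 2 hr at RT then 16 hr at 37 C on a 48 hr fibroblast/mesothelial/ECM culture.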
# GALC G270D up – enhancers of human galactocerebrosidase G270D mutant activity in cells. Potency, µM (doses to about 57.5 µM), actives largely listed as activators. 0.1% of 45,000 active. P54803. 145M-Twi-hGALC-G270D cells (Twitcher mouse brain line with human GALC G270D), HMU-beta-Gal fluorescence, 48 h; note: potency is the fitted concentration of half-maximal effect; 0% is about no effect; nearly all actives have a fitted effect of over 65% in size
#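 Mutant human GALC (G270D), stably expressed in a Twitcher mouse brain cell line lacking endogenous GALC, is measured in live-treated cells via 6-hexadecanoylamino-4-methylumbelliferyl-β-galactoside hydrolysis (0.1 mM final, pH 5.2) with fluorescent detection.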
# S16 viability – S16 Schwann cell cytotoxicity; S16 Pmp22-F2sN Schwann cells viability, CellTiter-Glo, 24 h; 0.48% of 43,000 active; AID 1508642; Potency, µM (doses to about 57.5 µM), inactives show at the top dose activity change, negative = cytotoxicity, usual class: cytotoxic; note: potency is the fitted concentration of half-maximal effect; % is set by controls: 0 for no effect and ±100 for the full control effect; nearly all actives have a fitted effect of over 65% in size
#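 Viability was measured by CellTiter-Glo luminescence (15 min, room temperature). This followed 24 h at 37 °C of compound exposure (23 nL pin transfer) in S16 Pmp22-F2sN Schwann cells, 500-1,000 per well.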
# PMP22 txn – modulators of PMP22 gene transcription in S16 Schwann cells | S16 Pmp22-F2sN Schwann cells (luciferase reporters placed in the Pmp22 gene), FLuc/NLuc coincidence luminescence, 24 h | Potency, µM (highest dose often 57.5 µM), for the others: top-dose activity change, negative = inhibition, usual class: inhibitors | 2% of 43,000 active | AID 1508649; active = clear falling dose curves in both reporters; inconclusive = both reporters move, but less clearly or upward; inactive = either reporter flat; the % is the NLuc reporter signal; note: potency is the fitted concentration of half-maximal effect; % is set by controls: 0 for no effect and ±100 for the full control effect
#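 Reporter cells (S16 Pmp22-F2sN, 500–1,000 per well) exposed to compounds for 24 h, 37C, 5% CO2; lysis with FLuc read after 10 min, then Stop&Glo and NLuc read after 10 min.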
# mTORC1 inh – reduces mTORC1 signaling in Tsc2 and p53 null MEF cells. Tsc2-/- p53-/- MEF, phospho-rpS6 immunofluorescence/PI, 24 h. Potency, µM (highest dose often 38.3 µM), for the others: at the highest dose activity change, negative = inhibition, usual class: inhibitors. 0.78% of 44,000 active;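 note: potency is the fitted concentration of half-maximal effect; plate controls were DMSO for no effect and rapamycin for full effect; nearly all actives have a fitted effect of over 50% in size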
#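 Readout is phospho-S6 Alexa 488 signal normalized to PI per well, reported as % active cells with thresholds set from rapamycin (7.5 nM) and DMSO controls. Cells: Tsc2-/-, p53-/- MEFs, 24 hrs compound at 37 C; PI cell number serves as viability.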
# NLuc saturating – inhibits NanoLuc at saturating substrate, PMP22 counter-screen; shares compounds with PMP22 txn; Secreted NLuc enzyme (filtered S16 cell medium), Nano-Glo luminescence; Potency, µM (titrated, usually from 57.5 µM), without a hit: at the top dose activity change, negative = inhibition, usual class: inhibitors; 4% of 690 active; AID 1508638; note: potency is the fitted concentration of half-maximal effect; % is set by controls: 0 for no effect and ±100 for the full control effect
# NLuc Km ctr – NanoLuc inhibition at Km substrate, PMP22 artifact check. shares compounds with PMP22 txn. secreted NLuc enzyme, coelenterazine luminescence, Km conditions. Potency, µM (top dose mostly 57.5 µM), without a hit: at the highest dose activity change, negative = inhibition, hits mostly inhibitors. 5% of 690 active. AID 1508639; note: potency is the fitted concentration of half-maximal effect; % is set by controls: 0 for no effect and ±100 for the full control effect
# FLuc ctr PMP22 – firefly luciferase enzyme inhibition artifact for PMP22 screen. shares compounds with PMP22 txn. purified P. pyralis FLuc, luminescence, 10 min. Potency, µM (doses to about 57.5 µM), without a hit: at the top dose activity, negative = inhibition, usual class: inhibitors. 690 tested, under 10 active; note: % of control where 0% means no effect
# Target sequence (P08659 whole entry, looked up): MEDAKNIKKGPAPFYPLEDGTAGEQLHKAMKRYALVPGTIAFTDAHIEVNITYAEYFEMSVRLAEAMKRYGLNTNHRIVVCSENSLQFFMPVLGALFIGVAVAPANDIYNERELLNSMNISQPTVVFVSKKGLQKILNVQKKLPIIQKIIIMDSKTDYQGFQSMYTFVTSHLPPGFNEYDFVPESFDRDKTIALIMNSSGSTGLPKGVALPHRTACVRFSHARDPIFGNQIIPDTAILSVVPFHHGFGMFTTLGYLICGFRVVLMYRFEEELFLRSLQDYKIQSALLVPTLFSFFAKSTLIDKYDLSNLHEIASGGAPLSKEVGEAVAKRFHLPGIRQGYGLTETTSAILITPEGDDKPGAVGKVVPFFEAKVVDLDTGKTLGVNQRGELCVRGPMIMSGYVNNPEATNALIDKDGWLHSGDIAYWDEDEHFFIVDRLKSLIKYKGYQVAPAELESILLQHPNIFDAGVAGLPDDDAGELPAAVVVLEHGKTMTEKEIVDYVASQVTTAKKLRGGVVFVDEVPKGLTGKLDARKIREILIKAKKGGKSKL
# S16 viab conf – S16 Schwann cell cytotoxicity, confirmatory; shares compounds with PMP22 txn; AID 1508641; 7% of 690 active; S16 Schwann cells viability, CellTiter-Glo ATP luminescence, 24 h; Potency, µM (top dose mostly 57.5 µM), for the others: at the top dose activity change, negative = viability loss, most hits filed as cytotoxic; note: potency is the fitted concentration of half-maximal effect; % is set by controls: 0 for no effect and ±100 for the full control effect
# PMP22 txn cnf – PMP22 transcription modulation, confirmatory | 22% of 690 active | Potency, µM (titrated, usually from 57.5 µM), for inactives: top-dose activity change, negative = inhibition, hits mostly inhibitors | shares compounds with PMP22 txn | AID 1508646 | S16 Schwann cells Pmp22-F2sN, dual luciferase, 24 h; active = clear falling dose curves in both reporters; inconclusive = both reporters move, but less clearly or upward; inactive = either reporter flat; the % is the FLuc reporter signal; note: potency is the fitted concentration of half-maximal effect
# PMP22 prot conf – rat PMP22 protein level modulation, confirmatory. shares compounds with PMP22 txn. S16 Schwann cells Pmp22-HiBiT, luminescence, 48 h. Potency, µM (highest dose often 27.9 µM), without a hit: at the top dose activity change, negative = inhibition, hits mostly inhibitors. 95 tested, under 10 active. AID 1508647
# Target sequence (P25094 whole entry, looked up): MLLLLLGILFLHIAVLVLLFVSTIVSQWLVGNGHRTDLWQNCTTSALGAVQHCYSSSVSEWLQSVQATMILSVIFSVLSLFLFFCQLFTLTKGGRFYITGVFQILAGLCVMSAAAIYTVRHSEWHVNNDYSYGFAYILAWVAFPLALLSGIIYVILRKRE
# Active calls of the source: *; i = inactive; u = inconclusive; x = not tested or not shown; [ ] = dose if it differs, or a comment. The list is not random: actives were taken first. Their share in the collection is about 2.6%. Unless noted, calls come from the whole dose curve; as a rule, active = well fitted curve in the direction sought with a large enough effect; inconclusive = small, poorly fitted or top-dose-only effect, or another doubt; inactive = no such curve, though single readings can be large; an effect the other way counts as inactive or inconclusive.
SMILES,SKOV3 invasion,GALC G270D up,S16 viability,PMP22 txn,mTORC1 inh,NLuc saturating,NLuc Km ctr,FLuc ctr PMP22,S16 viab conf,PMP22 txn cnf,others
CCC(C)NC(=O)c1cn(CC)c2ccc(S(=O)(=O)N3CCc4ccccc4C3)cc2c1=O (centres undefined),i,i,-20%,17µM*,1%,-5%,5%,4%,-23%,-41%,
Cn1nnnc1SCCCNCc1cccc(OCc2ccccc2)c1,0%,i,-6%,20µM*,-21%,-5%,1%,3%,-7%,-11%,
CCc1ccccc1Nc1nn2c(=O)c3ccc(C(=O)Nc4cc(C)cc(C)c4)cc3nc2s1,1%,i,16%,7.3µM*,-10%,-4%,u,-3%,22µM*,12µM*,PMP22 prot conf=-8%
Cc1nn2c(=O)cc(COC(=O)c3ccccc3NC(=O)c3cccs3)nc2s1,11%,i,-8%,7.1µM*,0%,-4%,2%,-3%,9%,32%,
Cc1ccc(/C=C/c2onc(C)c2S(=O)(=O)N2CCC(C(=O)NCC(C)c3ccccc3)CC2)cc1 (centres undefined),i,i,27%,13µM*,2%,-3%,-1%,7%,2%,u,
N#Cc1cc(NC(=O)Nc2nnc(-c3ccncc3)s2)ccc1-c1cn[nH]c1,-5%,x,x,x,x,x,x,x,x,x,
CCOC(=O)N1CCN(Cc2nc3cc(NC(=O)c4ccccc4[N+](=O)[O-])ccc3n2C(C)C)CC1,u,i,u,11µM*,1%,u,-4%,-5%,7%,-22%,
Cc1c(C(=O)OC2CCCCC2)[nH]c2c1C(=O)CC(c1ccc(F)cc1)C2 (centres undefined),11%,i,3%,u,-3%,x,x,x,x,x,
COc1ccc(C2CC(=O)c3cc(-c4nc(-c5ccc(Cl)cc5)cs4)c(=O)[nH]c3C2)cc1 (centres undefined),10%,i,5%,u,2%,x,x,x,x,x,
COc1ccc(OC)c(S(=O)(=O)NCC(c2cccs2)S(=O)(=O)c2ccc(F)cc2)c1 (centres undefined),-2%,i,u,u,u,x,x,x,x,x,
Cc1c(C(=O)OC2CCCCC2)[nH]c2c1C(=O)CC(c1ccccc1Cl)C2 (centres undefined),2%,i,u,6µM*,u,-19%,u,-19%,-18%,-45%,
Cn1c(=O)oc2cc(S(=O)(=O)N3CCCC(C(=O)N4CCN(c5ccc(Cl)cc5)CC4)C3)ccc21 (centres undefined),i,i,u,5.1µM*,-2%,u,5%,2%,-22%,15µM*,PMP22 prot conf=u
CCn1cc(C(=O)NC(C)c2ccccc2)c(=O)c2cc(S(=O)(=O)N3CCc4ccccc4C3)ccc21 (centres undefined),i,i,-3%,u,11%,x,x,x,x,x,
CCCn1c(=N)c(C(=O)NC(C)c2ccccc2)cc2c(=O)n3ccccc3nc21 (centres undefined),9%,i,0%,14µM*,0%,-10%,-16%,-5%,14%,4.6µM*,PMP22 prot conf=-17%
Cc1cc([C@@H](C)Nc2ccccc2C(=O)O)c2nc(N3CCOCC3)cc(=O)n2c1,-13%[92.2 µM],x,x,x,x,x,x,x,x,x,
O=C1CC(c2ccccc2)Cc2[nH]c(=O)c(-c3nc(-c4ccc(F)cc4)cs3)cc21 (centres undefined),-15%,i,-11%,3.4µM*,u,u,u,-13%,4%,u,
COCCCNC(=O)c1ccc(Cn2c(=O)c3ccccc3n(Cc3ccc(Cl)cc3)c2=O)cc1,i,i,u,11µM*,6%,u,u,1%,-24%,-41%,
COc1ccc(CNC(=O)c2cc(-c3ccc(Br)s3)nc3ccccc23)cc1,i,i,-4%,u,-7%,x,x,x,x,x,
Cc1ccc(C(=O)CSc2nnc(-c3ccccc3)n2-c2ccccc2)cc1,8%,i,u,-17%,9%,x,x,x,x,x,
COc1ccc(-n2nc3c(N4CCC(C(=O)NCc5ccccc5C)CC4)nnc(C)c3c2C)cc1,u,i,u,u,-2%,x,x,x,x,x,
Cc1ccccc1CNC(=O)C(=O)NCC(c1cccs1)S(=O)(=O)c1ccc(Cl)cc1 (centres undefined),8%,i,0%,15µM*,2%,-14%,-17%,4%,10%,-24%,
NC(=O)[C@@H](CCC(F)(F)F)N(Cc1ccc(-c2ncon2)cc1F)S(=O)(=O)c1ccc(Cl)cc1,-17%,x,x,x,x,x,x,x,x,x,
COc1cc(N2CCN(C)CC2)ccc1Nc1nc(N)c(C(=O)c2c(Cl)cccc2Cl)s1,8%,x,x,x,x,x,x,x,x,x,
Cc1ccc(Cl)cc1NC(=O)Cn1c(=O)cc(C)c2c(C)nn(C)c21,15%,i,19%,19µM*,-17%,-15%,-14%,4%,-21%,-27%,
CCc1ccc(NC(=O)CSc2nc3ccccc3nc2Cc2ccc(C)cc2)cc1,i,i,-12%,-15%,-1%,x,x,x,x,x,
CC(C)c1noc(N2CCC(COc3ccc(-c4ccc(S(C)(=O)=O)cc4)nc3)CC2)n1,-12%,x,x,x,x,x,x,x,x,x,
COC(=O)c1c(-c2ccc(Cl)cc2)noc1N1CCN(c2cccc(OC)c2)CC1,-23%,i,u,7µM*,4%,u,-5%,4%,5%,12µM*,
